# An excerpt weighted towards active compounds, which were near 21% of everything screened.
# IL1B secr inh = qHTS for Inhibitors of Inflammasome Signaling: IL-1-beta AlphaLISA Primary Screen | THP-1 LPS/ATP IL-1B secretion, AlphaLISA, 16 h; hits give low values | activity change, % at 57.5 µM | 4.7% of 360,000 active; in the data active = activity change below about -50%; inconclusive = mostly about -30% to -49%
#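 Secreted IL-1B measured by AlphaLISA bead assay after 16 h compound exposure of THP-1 cells; compounds (final up to 57.5 uM) added 1 h before LPS (250 ng/mL) and ATP (1.25 mM) stimulation; lower signal means less secretion.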
# TDP1 cell noCPT = qHTS for Inhibitors of human tyrosyl-DNA phosphodiesterase 1 (TDP1): qHTS in cells in absence of CPT; DT40 Tdp1-/- hTDP1 cells, no CPT, ATP luminescence, 48 h; Potency, µM (series often up to 46.2 µM), for the others: top-dose activity change, negative = growth inhibition, most hits filed as inhibitors; 15% of 420,000 active; AID 686978, 2013; note: potency is the fitted concentration of half-maximal effect; nearly all actives have a fitted effect of over 55% in size
#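 Chicken DT40 Tdp1-/- cells complemented with human TDP1, screened without camptothecin (DMSO vehicle only), 400 cells/well. Compounds pin-transferred, cells incubated at 37 °C for at least 48 hr. Growth read as ATP-dependent luminescence (CellTiter-Glo, 30 min at RT).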
# ELG1 DNA repair = qHTS screen for small molecules that inhibit ELG1-dependent DNA repair in human embryonic kidney (HEK293T) cells expressing luciferase-tagged ELG1 | HEK293T ELG1-luciferase reporter, luminescence, 16 h; DNA damage induced by 5-fluorouridine | 2.3% of 330,000 active | Potency, µM (doses to about 46.1 µM), without a hit: top-dose activity change, negative = inhibition, usual class: inhibitors; note: potency is the fitted concentration of half-maximal effect; nearly all actives have a fitted effect of over 55% in size
#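 In this reporter screen, reduction of luminescence relative to DMSO vehicle indicated activity. Compounds and 5-fluorouridine were added together to 2,000 cells per well, incubated for 16 hr at 37 °C, then developed with ONE-Glo.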
# RORg inh = qHTS for inhibitors of ROR gamma transcriptional activity | Potency, µM (titrated, usually from 53.6 µM), without a hit: at the highest dose activity change, negative = inhibition, hits mostly inhibitors | Nuclear receptor ROR-gamma (Mus musculus), P51450 | 5.4% of 310,000 active | Drosophila S2 Gal4-RORgamma UAS-luciferase reporter, 20 h; note: potency is the fitted concentration of half-maximal effect; nearly all actives have a fitted effect of over 60% in size
# Target sequence (P51450 whole entry, looked up, the tested form may be a part): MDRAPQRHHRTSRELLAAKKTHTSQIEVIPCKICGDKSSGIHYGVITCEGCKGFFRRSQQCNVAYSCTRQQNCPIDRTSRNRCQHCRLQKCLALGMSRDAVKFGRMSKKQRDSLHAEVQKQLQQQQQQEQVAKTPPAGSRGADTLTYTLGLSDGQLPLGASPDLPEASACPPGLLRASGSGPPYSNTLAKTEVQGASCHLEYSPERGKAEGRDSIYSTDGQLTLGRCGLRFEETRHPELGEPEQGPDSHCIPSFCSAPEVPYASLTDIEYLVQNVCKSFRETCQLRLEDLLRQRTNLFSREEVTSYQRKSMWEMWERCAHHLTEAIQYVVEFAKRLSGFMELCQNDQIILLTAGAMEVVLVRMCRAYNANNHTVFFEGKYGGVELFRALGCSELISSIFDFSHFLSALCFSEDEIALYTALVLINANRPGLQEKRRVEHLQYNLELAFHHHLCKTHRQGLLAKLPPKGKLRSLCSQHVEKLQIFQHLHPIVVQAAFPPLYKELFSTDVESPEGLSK
#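 Compounds are pin-transferred onto Drosophila Schneider cells expressing a copper-inducible Gal4–ROR gamma transactivation domain fusion. After 1 hr, copper sulfate is added to 700 uM final; luciferase is read 20 hr later.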
# DT40 TDP1 CPT = qHTS for Inhibitors of human tyrosyl-DNA phosphodiesterase 1 (TDP1): qHTS in cells in presence of CPT. chicken DT40 Tdp1-/-;hTDP1 cells + 20 nM CPT, ATP luminescence, 48 h. Potency, µM (titrated, usually from 46.2 µM), for inactives: top-dose activity change, negative = growth inhibition, usual class: inhibitors. 12% of 420,000 active; note: potency is the fitted concentration of half-maximal effect; nearly all actives have a fitted effect of over 55% in size
#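 Chicken DT40 Tdp1-/- cells stably complemented with human TDP1 were seeded at 400 cells/well in medium containing 20 nM camptothecin, exposed to pin-transferred compounds, and grown at 37 °C for at least 48 hr. Viability was read as ATP luminescence.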
# Gal4-VP16 FLuc = VP16 counterscreen qHTS for inhibitors of ROR gamma transcriptional activity; Drosophila S2 Gal4-VP16 UAS-luciferase, luminescence, 20 h; Potency, µM (doses to about 53.6 µM), without a hit: at the top dose activity, negative = inhibition, most hits filed as inhibitors; 3.5% of 310,000 active;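 note: Gal4-VP16 expression switched on by copper sulfate through the metallothionein promoter; potency is the fitted concentration of half-maximal effect; nearly all actives have a fitted effect of over 50% in size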
# * hit, by the source's call; ? = inconclusive; / = no result shown; [ ] = another dose, or the depositor's remark. Unless noted, calls come from the whole dose curve; as a rule, active = well fitted curve in the direction sought with a large enough effect; inconclusive = small, poorly fitted or top-dose-only effect, or another doubt; inactive = no such curve, though single readings can be large; an effect the other way counts as inactive or inconclusive. % is set by controls: 0 for no effect and ±100 for the full control effect.
SMILES,IL1B secr inh,TDP1 cell noCPT,ELG1 DNA repair,RORg inh,DT40 TDP1 CPT,Gal4-VP16 FLuc
CC(C)(C)c1ccc(OCC(=O)NNC(=O)c2cccnc2)cc1,4.0,-7.1%,-15.5%,9.5%,1.4%,2.0%
CCOc1ccc(OCC)c(NC(=O)Cn2cccc2)c1,-1.1,-26.9%,-17.0%,13.3%,2.1%,13.2%
COc1cc(C2c3cc4c(cc3C(O)C3COCC23)OCO4)cc(OC)c1OC (stereo not drawn),63.8,?,/,/,?,/
O=C(NCc1ccccc1)C(c1ccc(C(F)(F)F)cc1)n1c(=O)c(-c2ccccc2)nc2ccccc21 (stereo not drawn),37.2,-79.6%,/,/,-71.4%,/
COc1ccc(CNC(=O)CC2N=C3c4ccccc4N=C(SCC(=O)Nc4ccc(C(C)C)cc4)N3C2=O)cc1 (stereo not drawn),/,-21.7%,/,/,-9.9%,/
COc1ccc(Cl)cc1NC(=O)c1cc2c(=O)n3ccccc3nc2s1,/,-12.6%,/,/,-19.2%,/
O=C(CSc1nc2ccccc2n1Cc1cccc(C(F)(F)F)c1)NCc1ccccc1,/,?,/,/,18.4µM*,/
c1ccc(COc2ccc(CNCc3cccnc3)cc2)cc1,-63.1*,?,-11.8%,-1.5%,-16.6%,16.2%
CCC(=O)N1CCc2cc(S(=O)(=O)NC(C(=O)NCCc3ccc(Cl)cc3)C(C)C)ccc21 (stereo not drawn),/,-9.7%,/,/,-17.4%,/
CCc1cc2c(nc1CC)CCN(CC/C(C)=N/OC[C@@H](C)[C@H](OCc1ccccc1)C(C)C)C2,/,/,/,24.2%[10 µM],/,-0.3%[10 µM]
COCCn1c(=O)[nH]c2cc(C(=O)N3CCN(c4cc(C)ccc4C)CC3)ccc2c1=O,3.6,?,?,28.9%,?,-1.7%
O=C1C=C(c2ccc3cc[nH]c3c2)C[C@@H](c2ccc3c(c2)OCO3)C1,2.4,10.3µM*,?,/,1.84µM*,/
O=C(C[C@H]1C/C=C\CC[C@@H](Cc2ccc(F)cc2)C(=O)O[C@H](c2ccccc2)CNC1=O)N[C@H](CO)Cc1ccccc1,-9.8,14.6µM*,?,/,18.4µM*,/
Cc1ccccc1OCC(=O)N/N=C/c1ccncc1,21.0,11.2%,-4.8%,6.8%,1.7%,?
CC(C)Cn1cc(NC(=O)NCc2ccc(Cl)cc2)c2ccccc2c1=O,/,18.4µM*,/,/,?,/
O=C(NCc1ccc(Cl)c(Cl)c1)c1cc(C2CCCCN2C(=O)OCCF)on1 (stereo not drawn),-22.7,23.1µM*,/,/,23.1µM*,/
COc1cc(C(O)c2nc(-c3cccc(NC(C)=O)c3)cs2)ccc1F (stereo not drawn),19.1,16.4µM*,/,/,?,/
COc1ccc(CNC(=O)c2[nH]c(C(F)(F)F)nc2-c2ccccc2)cc1,18.3,?,/,/,-8.1%,/
Cc1cccc(NC(=O)CSc2nc3ccccc3nc2N2CC(C)OC(C)C2)c1 (stereo not drawn),7.4,?,?,-9.7%,?,6.0%
COc1ccc(S(=O)(=O)NC(=O)C2(C)CCN2C(=O)CC2CC2)cc1 (stereo not drawn),7.4,0.8%,/,/,2.5%,/
COC(=O)N1C(=O)[C@](c2ccc(Cl)cc2)(C(C)C)N1C(=O)OC,/,23.1µM*,?,-26.6%,13µM*,-16.0%
CC(C)(C)c1ccc(C2=CC(c3ccccc3F)n3ncnc3N2)cc1 (stereo not drawn),-26.9,-18.2%,/,/,-22.2%,/
CCC(=O)N1CCc2cc(S(=O)(=O)N3CCCC3)ccc21,4.0,-11.3%,1.7%,-1.0%,-3.4%,-2.4%
CN(C(=O)c1ccc2c(Cl)c3c(nc2c1)CCC3)c1ccccc1F,/,29.1µM*,/,/,-16.8%,/
CCCCn1c(=NC(=O)c2ccco2)c(C(=O)OCC)cc2c(=O)n3cccc(C)c3nc21,3.1,13µM*,-15.4%,-6.8%,?,0.8%
SMILES,IL1B secr inh,TDP1 cell noCPT,ELG1 DNA repair,RORg inh,DT40 TDP1 CPT,Gal4-VP16 FLuc
CSc1nc(N)nc2c1ncn2CC(=O)NCc1ccc2[nH]ccc2c1,14.5,?,23.1µM*,/,?,/
O=C(Nc1ccccc1)c1ccc(NCc2cccnc2)c(S(=O)(=O)N2CCOCC2)c1,-9.5,14.6µM*,?,-0.4%,-21.3%,-2.0%
CCOc1ccc(NC(=O)CSc2nc3ccccc3nc2N2CCOCC2)cc1,3.4,13µM*,?,18.0%,20.6µM*,-0.4%
O=C(c1ccc(NS(=O)(=O)/C=C/c2ccccc2)cc1)N1CCCCC1,-75.5*,11.6µM*,?,/,?,/
CCOc1ccc(NC(=O)NC2CCCCCCC2)cc1,-22.6,-0.7%,?,0.4%,-19.8%,-1.2%
CC(=O)Nc1ccc(Sc2ccccc2C(=O)Nc2ccc(F)cc2)cn1,22.3,18.4µM*,4.5%,0.7%,?,-10.0%
Cc1cccc(OCc2nc3ccccc3n2C)c1,-5.9,?,?,?,?,?
CCCCCCCCCCCC[n+]1ccc2ccccc2c1,/,0.335µM*,/,?,0.531µM*,5.01µM*
CCCN1C(=O)/C(=N\OCC(=O)NC23CC4CC(CC(C4)C2)C3)c2ccccc21,-3.6,16.4µM*,-20.9%,41.6%,16.4µM*,-7.3%
Cc1ccc(/C=N/NC(=O)c2nnn(-c3nonc3N)c2C(C)C)s1,3.3,-22.0%,14.6%,2.24µM*,-12.2%,7.08µM*
COC(=O)C1=CN(c2ccc(N3CCOCC3)cc2)C(N)=C(C#N)C1c1cccc(OC)c1OC (stereo not drawn),-21.1,?,/,/,-14.3%,/
COc1ccccc1NS(=O)(=O)c1ccc2oc(SCc3ccc(C#N)cc3)nc2c1,-7.1,18.4µM*,?,?,11.6µM*,?

# From PubChem BioAssay
